Assay results: PubChem BioAssay (NCATS)
Inconclusive results are not listed. The source made the active and inactive calls. Unless noted, calls come from the whole dose curve; as a rule, active = well fitted curve in the direction sought with a large enough effect; inconclusive = small, poorly fitted or top-dose-only effect, or another doubt; inactive = no such curve, though single readings can be large; an effect the other way counts as inactive or inconclusive.

Legend:
[1] = molecular target: Cytochrome P450 1A2 (Homo sapiens) (UniProt P05177); assay: p450-cyp1a2 (AID 410; calls by dose curve; note: potency is the fitted concentration of half-maximal effect;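 for activity change, negative = inhibition: -100% = full effect of reference inhibitor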)
Chain of Cytochrome P450 1A2 (Homo sapiens) (P05177 whole entry, looked up): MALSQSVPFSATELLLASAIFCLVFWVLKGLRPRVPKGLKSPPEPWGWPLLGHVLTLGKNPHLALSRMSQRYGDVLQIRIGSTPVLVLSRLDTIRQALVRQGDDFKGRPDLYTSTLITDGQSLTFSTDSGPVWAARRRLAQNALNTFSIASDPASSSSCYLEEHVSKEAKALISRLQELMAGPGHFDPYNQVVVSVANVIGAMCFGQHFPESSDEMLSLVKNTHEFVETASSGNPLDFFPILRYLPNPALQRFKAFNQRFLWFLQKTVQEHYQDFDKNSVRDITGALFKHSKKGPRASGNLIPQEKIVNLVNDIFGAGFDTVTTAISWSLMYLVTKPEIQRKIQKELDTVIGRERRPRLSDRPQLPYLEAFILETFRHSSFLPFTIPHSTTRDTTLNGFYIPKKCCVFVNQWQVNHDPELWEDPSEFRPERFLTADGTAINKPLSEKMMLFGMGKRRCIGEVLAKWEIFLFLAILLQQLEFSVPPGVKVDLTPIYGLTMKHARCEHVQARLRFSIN
Outline: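 O-Demethylation of luciferin 6' methyl ether by human CYP1A2 is monitored as luciferase luminescence. Substrate sits at Km (100uM); enzyme is 20nM. Values are scaled to 57 uM furafylline as maximal inhibition.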

[2] = molecular target: Glucocorticoid receptor (Homo sapiens) (UniProt P04150); assay: GR-GFP Redistribution (AID 450;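 active = compounds whose dose series gives a full or clear partial fitted curve of increased nuclear translocation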; note: potency is the fitted concentration of half-maximal effect); details: U2OS GR-GFP nuclear translocation, laser cytometry, 2 h
Chain of Glucocorticoid receptor (Homo sapiens) (P04150 whole entry, looked up, the tested form may be a part): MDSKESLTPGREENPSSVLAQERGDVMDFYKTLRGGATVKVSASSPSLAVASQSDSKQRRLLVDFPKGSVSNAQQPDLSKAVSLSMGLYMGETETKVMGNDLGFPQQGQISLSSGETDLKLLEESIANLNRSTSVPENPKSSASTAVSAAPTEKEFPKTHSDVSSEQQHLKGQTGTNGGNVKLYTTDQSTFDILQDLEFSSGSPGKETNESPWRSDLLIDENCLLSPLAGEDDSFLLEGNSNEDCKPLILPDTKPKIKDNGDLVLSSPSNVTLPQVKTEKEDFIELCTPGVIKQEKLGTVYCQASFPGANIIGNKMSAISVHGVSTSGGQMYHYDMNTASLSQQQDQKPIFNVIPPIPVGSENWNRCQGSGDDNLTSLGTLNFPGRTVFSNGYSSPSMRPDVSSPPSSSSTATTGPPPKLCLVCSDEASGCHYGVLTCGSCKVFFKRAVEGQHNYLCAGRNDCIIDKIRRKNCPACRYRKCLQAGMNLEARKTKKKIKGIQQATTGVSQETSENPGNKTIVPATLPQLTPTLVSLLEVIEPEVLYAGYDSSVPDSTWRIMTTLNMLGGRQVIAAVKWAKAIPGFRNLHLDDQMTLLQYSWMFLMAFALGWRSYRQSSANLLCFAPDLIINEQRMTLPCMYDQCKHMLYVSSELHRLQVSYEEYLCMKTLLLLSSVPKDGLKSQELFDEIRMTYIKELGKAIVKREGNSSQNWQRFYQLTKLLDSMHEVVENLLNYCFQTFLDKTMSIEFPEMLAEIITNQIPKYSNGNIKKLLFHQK

[3] = molecular target: Glucocorticoid receptor (Homo sapiens) (UniProt P04150); assay: GR-EFC Redistribution (AID 451; calls by dose curve; note: potency is the fitted concentration of half-maximal effect); details: CHO-K1 GR-EFC translocation, beta-gal luminescence, 2 h
Outline: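 CHO-K1 cells expressing nuclear EA and GR-ED fragments of b-gal; compounds titrated up to 46 uM final, 2 h at 37 C. GR nuclear translocation read as complemented b-gal luminescence after 1 h RT detection.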

[4] = molecular target: Mitogen-activated protein kinase 10 (Mus musculus) (UniProt Q61831); assay: JNK3 AlphaScreen Assay (AID 530; active = well fitted curve in either direction with a large enough effect, not every such curve was filed as active;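 note: kinase came from lysate of stimulated human HepG2 cells; signal reports phosphorylation of biotinylated GST-cJun 1-79 at Ser73 with 10 µM ATP; % is set by controls: 0 for no effect and ±100 for the full control effect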)
Outline: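 Activity was read by AlphaScreen after JNK3-containing HepG2 lysate (cytokine pre-activated) phosphorylated biotinylated GST-cJun with 10 uM ATP at room temperature. Phospho-Ser73 cJun antibody with Protein-A acceptor beads provided detection.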

[5] = molecular target: Cytochrome P450 3A4 (Homo sapiens) (UniProt P08684); assay: qHTS Assay for Activators of Cytochrome P450 3A4 (AID 885); note: nearly all actives have a fitted effect of over 65% in size
Chain of Cytochrome P450 3A4 (Homo sapiens) (P08684 whole entry, looked up): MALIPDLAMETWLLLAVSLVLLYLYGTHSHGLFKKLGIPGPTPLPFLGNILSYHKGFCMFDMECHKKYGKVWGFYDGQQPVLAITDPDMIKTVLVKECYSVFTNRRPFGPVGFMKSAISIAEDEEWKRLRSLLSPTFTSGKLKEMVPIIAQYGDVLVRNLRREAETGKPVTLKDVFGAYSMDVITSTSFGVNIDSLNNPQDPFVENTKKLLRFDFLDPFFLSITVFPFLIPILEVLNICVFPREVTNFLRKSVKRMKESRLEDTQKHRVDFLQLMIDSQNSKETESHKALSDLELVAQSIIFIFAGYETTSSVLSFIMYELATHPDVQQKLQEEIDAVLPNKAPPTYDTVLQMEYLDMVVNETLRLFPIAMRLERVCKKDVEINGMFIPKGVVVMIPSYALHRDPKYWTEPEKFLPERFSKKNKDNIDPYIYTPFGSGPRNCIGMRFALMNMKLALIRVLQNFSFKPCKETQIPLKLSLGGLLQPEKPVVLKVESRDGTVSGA
Outline: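 Luminescent readout of luciferin formed from 25 uM Luciferin-PPXE (KM level) by 20 nM CYP3A4 in 200 mM KPO4, with 60 min NADPH-driven reaction at room temperature after 10 min compound exposure. Ketoconazole (57 uM) defined 100% inhibition.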

[6] = molecular target: Cytochrome P450 2C19 (Homo sapiens) (UniProt P33261); assay: qHTS Assay for Inhibitors and Substrates of Cytochrome P450 2C19 (AID 899); note: potency is the fitted concentration of half-maximal effect; nearly all actives have a fitted effect of over 60% in size
Chain of Cytochrome P450 2C19 (Homo sapiens) (P33261 whole entry, looked up): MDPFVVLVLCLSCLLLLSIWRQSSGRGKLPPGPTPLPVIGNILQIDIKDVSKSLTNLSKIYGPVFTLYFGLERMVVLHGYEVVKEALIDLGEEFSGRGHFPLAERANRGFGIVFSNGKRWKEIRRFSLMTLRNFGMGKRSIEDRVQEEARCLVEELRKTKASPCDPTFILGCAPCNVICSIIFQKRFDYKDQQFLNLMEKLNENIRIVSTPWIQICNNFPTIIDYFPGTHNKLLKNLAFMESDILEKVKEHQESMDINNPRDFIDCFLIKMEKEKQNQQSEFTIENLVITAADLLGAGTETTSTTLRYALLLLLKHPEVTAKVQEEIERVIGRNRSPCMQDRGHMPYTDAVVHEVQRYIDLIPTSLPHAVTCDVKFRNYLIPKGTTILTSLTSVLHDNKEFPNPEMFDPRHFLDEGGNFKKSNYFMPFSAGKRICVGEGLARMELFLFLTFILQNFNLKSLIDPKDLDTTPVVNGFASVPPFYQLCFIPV
Outline: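 Luminescent read-out of luciferin formed from Luciferin-H EGE (10uM, equal to KM). Enzyme 5nM in 50mM KPO4; compound added, 10 min at 37C, then NADPH regenerating system for 60 min at 37C. Full inhibition defined by 57uM ketoconazole.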

[7] = molecular target: Ubiquitin carboxyl-terminal hydrolase 1 (Homo sapiens) (UniProt O94782); assay: Inhibitors of USP1/UAF1: Pilot qHTS (AID 504865); note: nearly all actives have a fitted effect of over 35% in size; note: potency is the fitted concentration of half-maximal effect;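 for activity change, negative = inhibition: rhodamine fluorescence freed from ubiquitin-rhodamine substrate followed over time; top concentration of the series differs between compounds; % is set by controls: 0 for no effect and ±100 for the full control effect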
Outline: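 Enzyme-free wells gave the negative control, while test wells held 1nM USP1/UAF1 preincubated with compound for 15 min at room temperature. Ub-Rho at 150nM final started the reaction, and fluorescence at 480/540 nm was recorded kinetically.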

[8] = molecular target: DNA dC->dU-editing enzyme APOBEC-3G (Homo sapiens) (UniProt Q9HC16); assay: qHTS for inhibitors of Vif-A3G interactions: Validation (AID 588379); note: 0% is about no effect
Chain of DNA dC->dU-editing enzyme APOBEC-3G (Homo sapiens) (Q9HC16 whole entry, looked up): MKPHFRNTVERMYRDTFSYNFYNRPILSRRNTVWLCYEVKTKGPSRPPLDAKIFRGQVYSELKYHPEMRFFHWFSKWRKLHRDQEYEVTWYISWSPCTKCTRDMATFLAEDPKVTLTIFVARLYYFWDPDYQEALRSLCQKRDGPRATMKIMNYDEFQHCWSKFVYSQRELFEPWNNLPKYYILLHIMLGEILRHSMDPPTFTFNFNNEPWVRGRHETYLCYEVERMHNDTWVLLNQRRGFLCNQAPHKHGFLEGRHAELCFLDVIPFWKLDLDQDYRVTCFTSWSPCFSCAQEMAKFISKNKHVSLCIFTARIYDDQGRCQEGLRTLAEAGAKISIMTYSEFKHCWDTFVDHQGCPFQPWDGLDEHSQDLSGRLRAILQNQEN
Outline: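 Yellow fluorescence (Ex 488, Em 500-530) of Vif-coexpressing HeLa A3G-eYFP cells, scanned by Acumen cytometer, reports blocked A3G degradation. Cells plated at 700/well overnight at 37 deg C before compound addition, then a further overnight compound incubation at 37 deg C.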

[9] = test system: Zika virus NS2B-NS3 protease; assay: Primary screen GU AMC qHTS for Zika virus inhibitors (AID 1347154); note: nearly all actives have a fitted effect of over 70% in size; note: potency is the fitted concentration of half-maximal effect;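 for activity change, negative = inhibition: 0% = no-inhibitor control and -100% = no-enzyme control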
Outline: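 Unlinked Zika NS2B hydrophilic domain–NS3 protease complex at 25 nM in 10 mM Tris-HCl pH 8.0, 0.01% Tween 20, with an AMC peptide substrate. Fluorescence change (340/450 nm) over 15 min at room temperature, normalized to controls, fitted to 4-parameter Hill.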

[10] = molecular target: 3',5'-cyclic-AMP phosphodiesterase 4B (Homo sapiens) (UniProt Q07343); assay: qHTS Assay for Inhibitors of PDE-IV (AID 607; active = well fitted activation curve with a large enough effect in the main read-out, with a control signal flat, not every such curve was filed as active; note: % of control where 0% means no effect)
Chain of 3',5'-cyclic-AMP phosphodiesterase 4B (Homo sapiens) (Q07343 whole entry, looked up): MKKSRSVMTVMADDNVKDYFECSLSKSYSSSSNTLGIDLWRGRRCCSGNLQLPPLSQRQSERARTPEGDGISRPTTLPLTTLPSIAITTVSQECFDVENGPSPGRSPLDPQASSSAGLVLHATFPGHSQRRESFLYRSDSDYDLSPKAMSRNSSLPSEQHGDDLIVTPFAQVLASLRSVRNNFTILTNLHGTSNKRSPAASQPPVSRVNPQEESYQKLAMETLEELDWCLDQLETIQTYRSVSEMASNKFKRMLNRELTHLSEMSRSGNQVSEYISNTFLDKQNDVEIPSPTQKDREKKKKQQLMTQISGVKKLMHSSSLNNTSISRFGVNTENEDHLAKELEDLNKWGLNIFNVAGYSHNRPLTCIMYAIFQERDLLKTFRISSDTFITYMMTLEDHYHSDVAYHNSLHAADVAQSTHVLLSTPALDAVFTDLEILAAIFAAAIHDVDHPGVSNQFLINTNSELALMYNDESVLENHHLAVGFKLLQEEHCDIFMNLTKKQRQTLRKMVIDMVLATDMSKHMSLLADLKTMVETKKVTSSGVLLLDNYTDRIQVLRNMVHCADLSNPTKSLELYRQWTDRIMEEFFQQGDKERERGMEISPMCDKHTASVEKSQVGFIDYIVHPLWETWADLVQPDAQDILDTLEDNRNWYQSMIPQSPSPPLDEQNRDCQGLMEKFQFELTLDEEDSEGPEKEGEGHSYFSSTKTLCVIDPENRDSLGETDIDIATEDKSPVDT
Outline: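 Cell-based read-out of cAMP via a modified cyclic nucleotide-gated channel and membrane potential dye (535/590 nm) in HEK293 cells expressing PDE4 endogenously. Compounds tested up to 22.9 uM final; 100 uM RO 20-1724 reference.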

[11] = qHTS Assay for Lipid Storage Modulators (AID 1519; calls by dose curve; for activity change, negative = inhibition: % is set by controls: 0 for no effect and ±100 for the full control effect); details: Drosophila S3 cells, BODIPY lipid droplet/cell ratio, laser cytometry, cells loaded with oleic acid; for activity change, negative = inhibition: at 57.5 µM (top of the series)
Outline: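 Cells seeded at 5,000 per well were treated with compounds over a concentration series and loaded with oleic acid (400 uM, as added). Lipid droplet fluorescence (488 nm excitation, 500-530 nm channel) was read by laser-scanning cytometry and normalized to 20 uM Triacsin C.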

[12] = molecular target: Tyrosyl-DNA phosphodiesterase 1 (Homo sapiens) (UniProt Q9NUW8); assay: Confirmation Assay for Inhibitors of Tyrosyl-DNA Phosphodiesterase (TDP1) (AID 489007); details: recombinant human TDP1 enzymatic activity, dose-response; note: potency is the fitted concentration of half-maximal effect; nearly all actives have a fitted effect of over 40% in size
Chain of Tyrosyl-DNA phosphodiesterase 1 (Homo sapiens) (Q9NUW8 whole entry, looked up): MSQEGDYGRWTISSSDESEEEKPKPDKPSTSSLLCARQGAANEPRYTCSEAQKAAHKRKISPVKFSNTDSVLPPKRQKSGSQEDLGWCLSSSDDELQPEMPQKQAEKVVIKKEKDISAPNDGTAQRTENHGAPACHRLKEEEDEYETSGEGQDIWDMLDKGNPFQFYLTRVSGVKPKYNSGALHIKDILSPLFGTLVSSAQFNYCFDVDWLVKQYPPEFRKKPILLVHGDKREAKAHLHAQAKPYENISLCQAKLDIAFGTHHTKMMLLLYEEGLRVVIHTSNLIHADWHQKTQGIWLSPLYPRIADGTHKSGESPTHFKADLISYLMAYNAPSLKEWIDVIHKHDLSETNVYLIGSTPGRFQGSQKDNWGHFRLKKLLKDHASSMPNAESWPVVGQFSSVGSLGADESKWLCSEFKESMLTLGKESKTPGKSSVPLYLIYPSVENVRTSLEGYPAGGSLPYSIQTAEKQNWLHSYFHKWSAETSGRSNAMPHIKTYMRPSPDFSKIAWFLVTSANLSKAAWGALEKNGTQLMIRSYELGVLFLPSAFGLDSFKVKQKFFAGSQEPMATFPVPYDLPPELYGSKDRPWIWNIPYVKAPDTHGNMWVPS
Outline: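 Compounds are preincubated 15 min at room temperature with 1 nM recombinant human Tdp1. The reaction starts on adding 15 nM FITC-phosphotyrosine DNA substrate, runs 5 min, and is detected by AlphaScreen beads after 10 min.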

[13] = molecular target: Cytochrome P450 2C9 (Homo sapiens) (UniProt P11712); assay: qHTS Assay for Inhibitors and Substrates of Cytochrome P450 2C9 (AID 883); note: potency is the fitted concentration of half-maximal effect; nearly all actives have a fitted effect of over 60% in size
Chain of Cytochrome P450 2C9 (Homo sapiens) (P11712 whole entry, looked up): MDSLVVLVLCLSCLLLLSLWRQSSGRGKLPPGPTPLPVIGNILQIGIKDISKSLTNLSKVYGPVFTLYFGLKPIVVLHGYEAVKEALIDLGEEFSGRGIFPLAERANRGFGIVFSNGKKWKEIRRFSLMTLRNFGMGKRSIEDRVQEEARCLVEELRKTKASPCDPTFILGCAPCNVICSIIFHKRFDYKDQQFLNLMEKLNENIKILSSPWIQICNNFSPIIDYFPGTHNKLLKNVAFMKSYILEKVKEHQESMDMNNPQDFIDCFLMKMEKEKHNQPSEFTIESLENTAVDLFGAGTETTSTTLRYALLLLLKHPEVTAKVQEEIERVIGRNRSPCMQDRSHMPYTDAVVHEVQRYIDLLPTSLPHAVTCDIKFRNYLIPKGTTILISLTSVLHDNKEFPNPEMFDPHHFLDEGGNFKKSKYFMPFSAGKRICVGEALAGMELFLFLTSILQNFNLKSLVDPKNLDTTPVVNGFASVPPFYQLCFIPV
Outline: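 10nM CYP2C9 + 100uM Luciferin-H (=KM), 25mM KPO4; cpd 10 min 37C; NADPH regen, 60 min 37C; stop/detect with P450 Glo-Buffer 20 min; luminescence. Norm. to 57uM sulphaphenazole as full inhibition.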

[14] = molecular target: Cytochrome P450 2D6 (Homo sapiens) (UniProt P10635); assay: Cytochrome P450 family 2 subfamily D member 6 (CYP2D6) small molecule antagonists: luciferase biochemical (cell-free) qHTS assay (AID 1645840; active = well fitted curve in the direction sought with a large enough effect in the repeat runs; an effect the other way counts as inactive or inconclusive; note: % is set by controls: 0 for no effect and ±100 for the full control effect; nearly all actives have a fitted effect of over 55% in size)
Chain of Cytochrome P450 2D6 (Homo sapiens) (P10635 whole entry, looked up): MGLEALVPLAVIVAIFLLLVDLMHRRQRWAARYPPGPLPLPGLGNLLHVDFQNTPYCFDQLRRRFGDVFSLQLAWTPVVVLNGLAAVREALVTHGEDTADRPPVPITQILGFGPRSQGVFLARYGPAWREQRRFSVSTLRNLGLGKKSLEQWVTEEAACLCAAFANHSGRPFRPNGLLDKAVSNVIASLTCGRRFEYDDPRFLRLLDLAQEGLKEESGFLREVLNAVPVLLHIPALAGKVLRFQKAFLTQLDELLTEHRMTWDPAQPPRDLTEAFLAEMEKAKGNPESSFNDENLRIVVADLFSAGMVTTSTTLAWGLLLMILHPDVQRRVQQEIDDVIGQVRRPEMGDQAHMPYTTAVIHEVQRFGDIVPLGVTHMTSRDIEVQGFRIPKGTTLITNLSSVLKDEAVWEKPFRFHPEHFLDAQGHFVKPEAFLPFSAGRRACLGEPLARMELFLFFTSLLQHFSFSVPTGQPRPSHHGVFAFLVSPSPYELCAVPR
Outline: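 P450-Glo CYP2D6 system: proluciferin substrate converted by enzyme to luciferin, read by luminescence proportional to activity. Enzyme-substrate mix with compound 10 min at room temperature, then NADPH regeneration 1 h before detection reagent.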

[15] = molecular target: Cytochrome P450 2C9 (Homo sapiens) (UniProt P11712); assay: Cytochrome P450 family 2 subfamily C member 9 (CYP2C9) small molecule antagonists: luciferase biochemical (cell-free) qHTS assay (AID 1645842; active = well fitted curve in the direction sought with a large enough effect in the repeat runs; an effect the other way counts as inactive or inconclusive; note: % is set by controls: 0 for no effect and ±100 for the full control effect; nearly all actives have a fitted effect of over 55% in size)
Outline: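 P450-Glo CYP2C9 system: proluciferin substrate with enzyme in mix containing 0.4% BSA, 10 min at room temperature, then NADPH regeneration solution added and incubated 1 h at 37C. Detection reagent stopped reaction; luminescence read after 20 min as RLU.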

[16] = molecular target: Cytochrome P450 3A4 (Homo sapiens) (UniProt P08684); assay: qHTS Assay for Inhibitors and Substrates of Cytochrome P450 3A4 (AID 884); note: potency is the fitted concentration of half-maximal effect; nearly all actives have a fitted effect of over 50% in size
Outline: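 Luminescent readout of luciferin produced by CYP3A4 (20 nM) dealkylation of Luciferin-PPXE, 25 uM (its KM). NADPH-driven reaction ran 60 min at RT after 10 min compound preincubation; data scaled to 57 uM ketoconazole as 100% inhibition.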

[17] = molecular target: Cytochrome P450 2D6 (Homo sapiens) (UniProt P10635); assay: qHTS Assay for Inhibitors and Substrates of Cytochrome P450 2D6 (AID 891); note: potency is the fitted concentration of half-maximal effect; nearly all actives have a fitted effect of over 60% in size
Outline: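 Luminescent read-out of luciferin formed by 5 nM human CYP2D6 demethylating 30 uM Luciferin-ME EGE (Km level) over 60 min at room temperature after NADPH regeneration addition. Data normalized to full inhibition by 1.43 uM quinidine.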

[18] = measured here: cell count channel max response
[19] = measured here: lipid channel max response

OCCNCCCOc1cccc(Cl)c1Cl
active: Potency [1] 0.2 µM | Potency [6] 3.98 µM
inactive: Potency [2] > 46 µM | Potency [3] > 46 µM | Potency [4] | Potency [5] | Potency [7] | Potency [8] | Potency [9]

CC(C)Oc1ccc2c(=O)c3cc(C(=O)O)ccc3oc2c1
inactive: Potency [1] | Potency [2] > 46 µM | Potency [3] > 46 µM | Potency [4] | Potency [8] | Potency [9]

Cc1nc(N=Nc2cc(S(=O)(=O)O)ccc2S(=O)(=O)O)c(COP(=O)(O)O)c(C=O)c1O
-2.68%: max response [11, 19]
active: Potency [12] 1 µM
-2.46%: max response [11, 18]
inactive: Potency [1] | Potency [3] > 46 µM | Potency [4] | Potency [10] | activity change, negative = inhibition [11] -1.5% | Potency [8] | Potency [9]

OC[C@H]1NC[C@@H](O)[C@@H](O)[C@H]1O
inactive: Potency [1] | Potency [2] > 46 µM | Potency [3] > 46 µM | Potency [4] | Potency [10] | Potency [7] | Potency [8] | Potency [9]

CN(CC[C@@H](Oc1ccc(-c2ccccc2)cc1)c1ccc(F)cc1)CC(=O)O
inactive: Potency [1] | Potency [2] > 46 µM | Potency [3] > 46 µM | Potency [4] | Potency [8] | Potency [9] | Potency [14] | Potency [15]
active: Potency [13] 2.51 µM | Potency [6] 6.31 µM

O=C(NCCCN1CCCCCC1)[C@@H](c1ccccc1)C1CCCCC1
inactive: Potency [2] > 46 µM | Potency [3] > 46 µM | Potency [5] | Potency [7] | Potency [8] | Potency [9]
active: Potency [1] 31.6 µM | Potency [16] 3.98 µM | Potency [17] 0.631 µM

CCCCCCCCCCCCCCCC(=O)C(F)(F)F
-9.26%: max response [11, 18]
inactive: Potency [3] > 46 µM | Potency [4] | activity change, negative = inhibition [11] 2.39% | Potency [8] | Potency [9]
active: Potency [1] 31.6 µM
-5.47%: max response [11, 19]

c1ccc2nc(C3=NCCN3)cnc2c1
active: Potency [1] 0.398 µM
inactive: Potency [2] > 46 µM | Potency [3] > 46 µM | Potency [4] | Potency [7] | Potency [8] | Potency [9]

CC(C)NC[C@@H](O)COc1ccccc1-n1cccc1
inactive: Potency [2] > 46 µM | Potency [3] > 46 µM | Potency [7] | Potency [8] | Potency [9]
active: Potency [1] 3.98 µM

CN(CCc1ccc(Cl)c(Cl)c1)C[C@@H](O)COc1ccc(NS(C)(=O)=O)cc1
inactive: Potency [2] > 46 µM | Potency [3] > 46 µM | Potency [4] | Potency [10] | Potency [5] | Potency [8] | Potency [9]
active: Potency [1] 15.8 µM | Potency [13] 2.51 µM | Potency [6] 2 µM

CCCCCCCCC(=O)NCc1cc(OC)c(O)cc1I
inactive: Potency [2] > 46 µM | Potency [3] > 46 µM | Potency [4] | Potency [5] | Potency [8] | Potency [9]
active: Potency [1] 12.6 µM | Potency [16] 3.16 µM | Potency [17] 7.94 µM

C[C@@]1(C(=O)O)NCCc2cc(O)c(O)cc21
active: Potency [7] 56.2 µM | Potency [9] 11.9 µM
inactive: Potency [1] | Potency [2] > 46 µM | Potency [3] > 46 µM | Potency [10] | Potency [5] | Potency [8]
